From PubChem BioAssay come the findings set out here.

The structures appear in SMILES notation. Values without a mark were called inactive.

The target in this test is NADPH oxidase 4 (Homo sapiens) (UniProt Q9NPH5). Put plainly: compounds shifting NOX4 Amplex Red fluorescence – cell-based, HEK293-NOX4, tetracycline-induced, NOX inhibitor project, primary screen (AID 1160). As to conditions: HEK293-NOX4, Amplex Red H2O2 fluorescence, 45 min; higher = more signal, called active from +8 up or from −8 down.
NADPH oxidase 4 (Homo sapiens), sequence (Q9NPH5 whole entry, looked up): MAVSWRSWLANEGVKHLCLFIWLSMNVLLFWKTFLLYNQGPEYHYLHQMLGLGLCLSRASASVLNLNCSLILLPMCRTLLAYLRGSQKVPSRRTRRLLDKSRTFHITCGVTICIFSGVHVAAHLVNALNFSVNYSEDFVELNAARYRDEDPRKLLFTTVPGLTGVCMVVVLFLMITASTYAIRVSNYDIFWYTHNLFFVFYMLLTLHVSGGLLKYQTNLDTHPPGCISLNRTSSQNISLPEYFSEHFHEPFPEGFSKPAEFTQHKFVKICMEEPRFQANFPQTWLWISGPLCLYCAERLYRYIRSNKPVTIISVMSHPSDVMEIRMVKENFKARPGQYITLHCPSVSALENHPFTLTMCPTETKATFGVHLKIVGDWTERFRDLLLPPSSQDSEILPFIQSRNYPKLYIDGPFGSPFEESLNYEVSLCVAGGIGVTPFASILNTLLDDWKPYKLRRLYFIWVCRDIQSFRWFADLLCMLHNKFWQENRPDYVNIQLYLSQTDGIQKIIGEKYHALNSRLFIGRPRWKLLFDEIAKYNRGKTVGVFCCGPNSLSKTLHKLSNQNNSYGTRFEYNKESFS
`COC(=O)CC=C[C@@H](C)[C@@H](C=NOC(C)CN1CCCCc2nc(C)c(C)cc21)OC` (stereo partly specified): the z-score is -0.392.

For the molecule `CCOC(=O)[C@H](CC(C)C)NC(=O)CCC1CC(OC(=O)NCc2ccc3c(c2)OCO3)CC2(CCCC(COC(=O)NCCc3ccc(Cl)cc3)O2)O1` (stereo partly specified), the z-score is 0.575.

As to `CC(CCN1CCc2nc(-c3ccccc3)c(-c3ccccc3)cc2C1)=NO[C@H](C)c1cn([C@H](CO)Cc2ccccc2)nn1`, the z-score is -0.31.

In the case of `CC(CCC(=O)OC[C@H]1O[C@H](C#Cc2ccccc2)C=C[C@@H]1Oc1ccc(C)cc1)=NO[C@H](C)c1cn([C@@H]2COC[C@H]2O)nn1`, the z-score is -0.358.

For `CC(CCN1CCc2nc(-c3ccccc3)c(-c3ccccc3)cc2C1)=NOC(C)CN1CCCc2nc(C)c(C)cc21` (stereo unspecified), the z-score is -0.946.

`CCC1=NOC(CCC2CC(OC(=O)NCc3cccc4c3OCO4)CC3(CCCC(COC(=O)NCCc4ccc(Cl)cc4)O3)O2)C1` (stereo unspecified): the z-score was 0.891.

As to `CCOC(=O)CCN1C(=O)[C@H]2[C@@H]3C(=CC[C@H]2C1=O)C(=O)[C@H]1O[C@H]1[C@H]3O`, the z-score was 0.35.

On to `CON=C(C)CCC(=O)OC[C@H]1O[C@H](C#Cc2ccccc2)C=C[C@@H]1Oc1ccc(C)cc1`, for which the z-score was -2.25.

Take `Cc1cc2c(nc1C)CCCCN2CC(O)CN1CCCc2nc(-c3ccc(Br)cc3)ccc21` (stereo unspecified): the z-score was 0.175.

`COC(=O)[C@H](C)NC(=O)CCC1CC(OC(=O)NCc2cccc3ccccc23)CC2(CCCC(COC(=O)NCCc3ccccc3OC)O2)O1` (stereo partly specified): the z-score is 0.357.

For `CC#CCOCCC=C1c2ccccc2[C@@H](OC)[C@@H]1C`, the z-score was 0.936.

Regarding `CCO[C@H](c1cc(OC)cc([N+](=O)[O-])c1OC)[C@H](C)[C@@H](OC)[C@H](C)C=CCC(=O)OC`, the z-score was -0.442.

In the case of `O=C1[C@H]2[C@H]3[C@H](O)[C@H](O)CC(=NOC[C@@H](O)COCc4ccco4)[C@@H]3CC[C@H]2C(=O)N1c1cccc(Oc2ccccc2)c1`, the z-score was 1.32.

In the case of `COC(=O)[C@@H]1CC[C@H](C)[C@@H](c2ccc(Br)cc2)N1C[C@@H](O)CN=[N+]=[N-]`, the z-score was -1.37.

`CCOC(=O)[C@H](Cc1ccccc1)NC(=O)CCC1CC(OC(=O)NCc2cccc3ccccc23)CC2(CCCC(COC(=O)NCC3CCCCC3)O2)O1` (stereo partly specified): the z-score was 0.745.

Take `C#CCCCON=C1[C@H]2CCn3c(=O)n([C@@H](CC)c4ccccc4)c(=O)n3[C@H]2[C@H](O)[C@@H]2O[C@H]12`: the z-score is 0.633.

Turning to `C[C@@H]1C=CCC(=O)OC[C@H](C)C(=O)N[C@@H](Cc2ccccc2)C(=O)OC1`, the z-score is -0.928.

Take `Cc1ccc2[nH]c3nc(CCCn4ccnc4-c4ccccc4)nnc3c2c1`: the z-score is -0.375.

For `CC(CCN1CCc2nc(-c3ccccc3)c(-c3ccccc3)cc2C1)=NO[C@@H](C)c1cc(-c2c(C)cc(C)cc2C)no1`, the z-score was -0.901.

On to `O=C1[C@H]2CCn3c(=O)n(Cc4cc5c(cc4Cl)OCO5)c(=O)n3[C@H]2[C@H](O)[C@@H]2O[C@H]12`, for which the z-score is 0.135.

Regarding `CCCNC(=O)OC[C@H]1O[C@H](CCON=C[C@@H](NS(=O)(=O)c2ccc(C)cc2)[C@H](C)C=CCC(=O)OC)C=C[C@@H]1Oc1ccc(OC)cc1`, the z-score is 0.361.

For `CCN1C(=O)[C@H]2[C@H]3[C@H](O)[C@H](O)CC(=NOCC[C@@H]4C=C[C@H](OC(C)=O)[C@@H](COC(C)=O)O4)[C@@H]3CC[C@H]2C1=O`, the z-score is -0.0656.

As for `COc1ccc(O[C@H]2C=C[C@@H](c3ccccc3)O[C@@H]2COC(=O)CCC(C)=NOC[C@@H](O)COCc2ccco2)cc1`, the z-score was -0.876.

In the case of `CC(C)[C@@H](OCc1ccccc1)[C@H](C)C=NOC[C@@H](O)[C@H]1O[C@@H]2OC(C)(C)O[C@@H]2[C@H]1O`, the z-score is -1.94.

In the case of `O=C1C2=CC[C@H]3C(=O)N(Cc4ccccc4)C(=O)[C@H]3[C@H]2[C@H](O)[C@@H]2O[C@H]12`, the z-score was 0.16.

In the case of `COC(=O)[C@H](C)NC(=O)CCC1CC(OC(=O)NCc2ccc3c(c2)OCO3)CC2(CCCC(COC(=O)NCc3ccccc3)O2)O1` (stereo partly specified), the z-score is 1.22.

Regarding `CC(C)CON=C1C[C@@H](O)[C@@H](O)[C@@H]2[C@@H]3C(=O)N(Cc4ccccc4)C(=O)[C@@H]3CC[C@H]12`, the z-score is 0.209.

Take `O=C1[C@H]2[C@H]3[C@H](O)[C@H](O)CC(=NO[C@@H]4O[C@H](CO)[C@@H](O)[C@H](O)[C@H]4O)[C@H]3CC[C@H]2C(=O)N1c1ccc(F)cc1F`: the z-score is 0.73.

`CC(=O)OC[C@H]1O[C@@H](ON=C2[C@H]3CCn4c(=O)n(-c5ccccc5)c(=O)n4[C@H]3[C@H](O)[C@@H]3O[C@H]23)[C@H](OC(C)=O)[C@@H](OC(C)=O)[C@@H]1OC(C)=O`: the z-score was -0.47.

For `C#CCCCON=C1C[C@@H](O)[C@@H](O)[C@@H]2[C@@H]3C(=O)N([C@@H](C)c4ccccc4)C(=O)[C@@H]3CC[C@@H]12`, the z-score was 0.574.

Take `O=C1[C@H]2[C@H]3[C@H](O)[C@H](O)CC(=NOC[C@@H](O)COCc4ccco4)[C@@H]3CC[C@H]2C(=O)N1C1CCCCC1`: the z-score is 0.721.

For the molecule `C[C@]12CCC3c4ccc(OCC5CO5)cc4CCC3C1CC[C@@H]2O` (stereo partly specified), the z-score was -1.42.

With `CCOC(=O)CCN1C(=O)[C@H]2[C@H]3[C@H](O)[C@H](O)CC(=NO[C@@H]4O[C@H](CO)[C@@H](O)[C@H](O)[C@H]4O)[C@H]3CC[C@H]2C1=O`, the z-score was 0.451.

On to `C=CCOCC1CN2[C@@H](CC[C@@H](C)[C@@H]2c2ccc(Br)cc2)C(=O)O1` (stereo partly specified), for which the z-score is -0.604.

As to `CO[C@H]1COC(=O)[C@H](C)COC(=O)[C@@H](OCc2ccccc2)C=C[C@@H]1C`, the z-score is 0.603.

As for `CC(C)=NOC(C)CN1CCCc2nc(C)c(C)cc21` (stereo unspecified), the z-score is -0.141.
